CF NFkB inh – cystic fibrosis NF-kB activation inhibition. KKLEB NF-kB-GFP reporter, PAF-induced, GFP fluorescence overnight. inhibition, % at 5 µM. hit rate 0.86% among 360,000. AID 588850;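 active = at least 50% inhibition at 5 µM, scaled per plate between neutral and stimulator controls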;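 also: PAF is a Pseudomonas aeruginosa culture filtrate used as stimulus; plate controls were PAF-stimulated DMSO wells for no effect and unstimulated DMSO wells for full effect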
HIF-2a inh – inhibitors of HIF-2a; hit rate 0.72% among 360,000; inhibition, % at 18.8 µM; 786-0 RCC cells HIF-2a reporter, luciferase luminescence, overnight;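 active = inhibition of the luminescence signal of 40% or more relative to plate controls, in a single-dose primary screen at 18.75 µM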
Peg3 prom inh – inhibitors of Peg3 promoter; hit rate 1.7% among 360,000; inhibition, % at 20 µM; HeLa PEG-Prom luciferase reporter, luminescence, overnight;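 active = inhibition of at least 50% at 20 µM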
KKLEB tox – CF airway cell cytotoxicity counter-screen; KKLEB CF airway cells viability, ATPlite luminescence, overnight; stronger effect = lower value; cells stimulated with P. aeruginosa culture filtrate; activity change (cytotoxicity), % at 5 µM; hit rate 0.36% among 360,000;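 active = corrected activity change at or below -50% at 5 µM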
TWEAK-Fn14 inh – blocks TWEAK-Fn14 interaction in a reporter cell assay | inhibition, % at 10 µM | TWEAK-stimulated Fn14 reporter cells, luciferase luminescence, 8 h | hit rate 2% among 360,000; in the data active = inhibition above about 50%
TROY signal inh – inhibitors of TROY-dependent NF-kB signaling. Q293 LMP1-TROYcd NF-kB luciferase reporter, 4 h. inhibition, % at 10 µM. hit rate 0.98% among 360,000;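 active = compounds whose plate-normalised and pattern-corrected inhibition of the luciferase reporter signal at the single screening dose is 50% or more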
* = called active by the depositor; x = not tested or not shown. Rows were chosen to be rich in hits. Some 4% of all compounds tested hit in one or more screens of this group.

SMILES | CF NFkB inh | HIF-2a inh | Peg3 prom inh | KKLEB tox | TWEAK-Fn14 inh | TROY signal inh
O=C(O)CCSc1nnc(COc2cccc3ccccc23)n1-c1cccc(Cl)c1 | -2 | 5 | 15 | -21 | -16 | 7
Cn1cccc1/C=N/NC(=O)CNc1ccc2ccccc2c1 | 17 | -12 | -2 | -4 | 40 | -6
CNC(=S)N(C)[C@H]1c2c(ccc3ccccc23)OC[C@H]1CO | 30 | 23 | 6 | -8 | 28 | 17
Cc1c(C(=O)N2CCCCCC2)c(S(=O)(=O)Nc2ccccc2F)c(C)n1C | 4 | 6 | -8 | -9 | -11 | -11
Cc1cc(/C=N/n2cnnc2)c(C)n1-c1ccc(OCc2ccc(Cl)cc2Cl)cc1 | -2 | 81* | 41 | -3 | 61* | 77*
CCCc1ccc(-c2cc(C(=O)N/N=C/c3ccc([N+](=O)[O-])o3)c3ccccc3n2)cc1 | -4 | -109 | -121 | -51* | 32 | -20
Clc1ccc(-n2nnnc2-c2cnc(-c3ccncc3)nc2-c2cccs2)cc1 | 20 | 31 | 35 | -19 | 14 | 1
CN(C)CCOc1ccc(-c2c(-c3ccsc3)sc3ccccc23)cc1 | 42 | -2 | 98* | -31 | -30 | -6
O=C1C2C3c4ccccc4C(c4ccccc43)C2c2nc3ccccc3n21 (configuration not stated) | -12 | 18 | 1 | 12 | 52* | x
N#C/C(=C\c1cc2ccccc2nc1N1CCOCC1)C(=O)Nc1ccc(N2CCOCC2)cc1 | 11 | 7 | 47 | -3 | 23 | 58*
Cc1cnc(C(=O)OCC(=O)c2cc(C)n(C)c2C)cn1 | 1 | 6 | 10 | -9 | -5 | 11
O=[N+]([O-])/C=C/c1c(OCc2ccccc2)ccc2ccccc12 | 61* | 95* | 101* | -54* | -9 | 0
O=C(O)c1cccc2c1C(=O)c1ccc(N3CCN(Cc4ccc5c(c4)OCO5)CC3)cc1S2(=O)=O | -23 | -4 | 4 | -6 | -1 | 3
CCOC(=O)COc1ccc(Br)cc1/C=C\c1[nH]c(=O)[nH]c(=O)c1[N+](=O)[O-] | -8 | 11 | -10 | 17 | 74* | 3
COc1cc(OC)cc(C(=O)N2CCCc3ccccc32)c1 | 19 | -64 | 6 | 2 | 52* | 41
CCOc1ccccc1NC(=O)C(=O)N/N=C/c1cc(Br)ccc1O | 31 | -1 | 53* | -21 | 14 | 7
Cc1ccc(-c2csc(NC(=O)CSc3nnc4c(n3)[nH]c3ccccc34)n2)cc1 | 20 | -31 | 56* | -12 | 23 | 30
O=C(Nc1ccccc1-c1nnn(CC(=O)N2CCc3ccccc3C2)n1)C1CCC1 | 7 | 12 | 17 | -3 | 71* | x
CSCC(=O)Nc1nc(-c2ccc3c(c2)OCCO3)cs1 | -31 | -296 | -374 | 9 | -7 | -64
CCOc1ccc(-n2nnnc2SCC(=O)NC2CCCC2)cc1 | -2 | 17 | 10 | 12 | 25 | 8
CC(CCc1ccco1)NC(=O)CCc1nnc2ccc(NCc3ccccc3)nn12 (configuration not stated) | 11 | 18 | 8 | 10 | -12 | -17
Nc1nc(Cl)nc2ccc(Br)cc12 | -5 | -28 | -151 | -2 | 75* | 71*
CCC[C@@H](CN[C@@H](CNC)C(C)C)NCCCCc1ccccc1 | 9 | -7 | 59* | -7 | -4 | -14
O=C(Nc1ccc(OC(F)F)cc1)c1ncc(Cl)c(Cl)c1Cl | 2 | 3 | -20 | 4 | -3 | -17
O=[N+]([O-])c1ccc(N2CCOCC2)cc1NCCCO | 2 | 12 | 3 | -4 | -20 | -8
SMILES | CF NFkB inh | HIF-2a inh | Peg3 prom inh | KKLEB tox | TWEAK-Fn14 inh | TROY signal inh
Cc1cc(S(=O)(=O)Nc2ccc(C(=O)NCCN3CCOCC3)cc2)ccc1F | -60 | 3 | 18 | 24 | -12 | -6
O=C(c1ccccc1)C(C(=O)N1CCCCC1)n1ccccc1=O (configuration not stated) | 2 | 7 | 22 | 2 | -8 | 9
CNC(=S)N1N=C2c3ccccc3CCC2C1c1ccccc1Cl (configuration not stated) | 0 | 7 | 30 | -8 | 4 | 3
C[C@@H]1COc2cccc(N3CCC[C@H]3CO)c2S(=O)(=O)N1 | x | 1 | x | x | 18 | -3
Cc1nn(Cc2ccc(Cl)c(Cl)c2)c(C)c1NC(=O)c1sc2ccccc2c1Cl | 12 | 18 | 24 | -25 | 58* | 32
O=C1NC(=S)S/C1=C\C=C\c1ccc([N+](=O)[O-])o1 | 93* | 82* | 104* | -40 | 50* | -27
CC(=O)C1CCC2C3CC=C4CC(SC(=N)N)CCC4(C)C3CCC12C (configuration not stated) | 6 | -29 | 97* | 1 | 7 | 26
CC(C(=O)Nc1sc2c(c1C(=O)NCc1ccco1)CCCC2)N1C(=O)c2ccccc2C1=O (configuration not stated) | 10 | 2 | 6 | -6 | -14 | -23
O=C(N/N=C/c1ccc(-c2cccc(C(F)(F)F)c2)o1)c1ccccc1Br | -19 | -88 | -26 | -3 | 59* | 65*
Cc1cccc(Cn2nc(C(C)(C)C)cc2C(=O)Nc2ccc(F)cc2)c1 | 23 | -29 | 33 | -10 | 26 | 58*
Cc1onc(-c2ccccc2Cl)c1C(=O)Nc1ccc(-c2nnc3n2CCCCC3)cc1 | 15 | 13 | 11 | 1 | 99* | -2
COc1ccccc1-c1cc(C(F)(F)F)nc(S(=O)(=O)CCCC(=O)Nc2cc(C)on2)n1 | 86* | 73* | 106* | -66* | 39 | 39
COc1ccc(C2c3c(ncn(CCN4CCOCC4)c3=N)Oc3ccc4ccccc4c32)cc1 (configuration not stated) | -14 | 20 | 60* | -14 | -13 | -5
CCOC(=O)c1ccccc1NC(=O)Cn1cnc2c1c(=O)n(C)c(=O)n2C | 10 | 14 | -8 | 0 | -11 | 6
CCc1ccc(/C=C2\SC(N3CCCC3)=NC2=O)cc1 | -18 | -116 | -54 | -4 | 41 | 58*
CCOc1ccc(C(=O)Nc2ccccc2-c2ccccc2)cc1Cl | -7 | -23 | -21 | 14 | -17 | 15

Source: PubChem (Sanford-Burnham Center for Chemical Genomics)
